# Results from article PMC4552634, “A New Set of Chemical Starting Points with Plasmodium falciparum Transmission-Blocking Potential for Antimalarial Drug Discovery” (PLoS ONE, 2015).
# Screen size: about 13,000 compounds; about 3,200 (25%) showed an effect of 50% or more. This is one part of the list.
# System: P. falciparum stage V gametocytes
# Design: BacTiter-Glo ATP luminescence viability of purified stage V gametocytes in 384-well plates, per cent inhibition versus DMSO
# Details: 48 h, 5 µM; inhibitor
row,SMILES,% Inhibition [%]
1,COc1ccc(-c2csc(N(CCCN(C)C)C(=O)c3cc4c(C)nn(-c5ccccc5)c4s3)n2)cc1 [TCMDC-124034],46.49
2,COc1ccccc1NC(=O)OC(COc1ccc(N)cc1)CN1CC=C(c2ccccc2)CC1 (centres unmarked) [TCMDC-136486],60.38
3,Cc1ccc(-n2nc3ccc(NC(=O)c4ccc([N+](=O)[O-])o4)cc3n2)cc1C [TCMDC-123655],20.82
4,COc1cc(Cc2cnc(N)nc2N)cc(OCCCc2cc(OCc3ccccc3)no2)c1OC [TCMDC-138084],0.05649
5,CC1CN=C(c2ccc(NC(=O)Nc3ccc(C4=NCC(C)N4)cc3)cc2)N1 (centres unmarked) [TCMDC-137210],-10.63
6,Nc1c2ccccc2nc2cc([N+](=O)[O-])ccc12 [TCMDC-132031],75.87
7,CC(C)Nc1nc(NCCc2cnc[nH]2)nc(NCc2cccc3ccccc23)n1 [TCMDC-139736],1.941
8,CN1CCN(c2ccc(-c3cccc(NC(=O)c4ccc5ccccc5c4)c3)nn2)CC1 [TCMDC-125349],17.67
9,N#Cc1cncc(-c2nc3c(N4CCN(c5cnccn5)CC4)cccc3n2CCNCc2ccccc2)c1 [TCMDC-133413],-21.4
10,COc1c(C2CCN(CCCCNC(=O)c3ccc(-c4ccc(Cl)cc4)cc3)CC2)ccc2c1C(C)(C)CCC2(C)C [TCMDC-135482],91.33
11,O=C(NC1CC1)c1ccc(Cn2c(SCc3cccc([N+](=O)[O-])c3)nc3ccccc3c2=O)cc1 [TCMDC-123577],43.52
12,O=C(/C=C/c1ccc(Cl)cc1)NCCCCCN1CCC(C(=O)Nc2ccc(Cl)c(Cl)c2)CC1 [TCMDC-136123],-40.47
13,N=C1SC(=Cc2cn[nH]c2-c2ccc(F)cc2)C(=O)N1c1nccs1 [TCMDC-123515],2.084
14,O=C(O)C(F)(F)F.O=C(O)CCc1ccc(-c2c[nH]c3ncc(-c4ccc5ncccc5c4)cc23)cc1 [TCMDC-136336],14.57
15,CCCCCCCN1C2CCC1CC(CCOc1ccnc3ccc(OC)cc13)C2 (centres unmarked) [TCMDC-139275],73.47
16,COc1ccc(CCN(C)CCOc2ccc(NC(=O)c3cc(SC)cc4c(=O)c5ccccc5[nH]c34)cc2)cc1OC [TCMDC-131957],24.55
17,Cc1cccc2[nH]c(-c3cccc(-c4ccc(NC(=O)C(C)CN(C)C)cc4)c3)nc12 (centres unmarked) [TCMDC-137111],95.4
18,Oc1ccccc1CNCC(O)c1cccc(C(F)(F)F)c1 (centres unmarked) [TCMDC-140303],18.18
19,O=C(NCc1cccc(F)c1)Nc1ccc(-c2cccc(-c3nc4ccc(F)cc4[nH]3)c2)cc1 [TCMDC-133296],0.06231
20,CC(=O)c1cccc(NC(=O)NC2CCN(c3ccnc(Nc4ccc(F)cc4)n3)C2)c1 (stereo not drawn) [TCMDC-133594],-13.54
21,O=C(NCCc1ccc(F)cc1)c1ccc(N2CCN(c3ccncc3)CC2)nc1 [TCMDC-134585],1.059
22,Cc1ccc2nc(C)cc(N/N=C/c3cccc([N+](=O)[O-])c3)c2c1 [TCMDC-142069],66.26
23,FC(F)(F)c1ccc2c(NCCCNc3ccnc4cc(C(F)(F)F)ccc34)ccnc2c1 [TCMDC-137736],28.34
24,CCOC(=O)CCCCCNC[C@H](O)c1ccccc1 [TCMDC-131776],-2.137
25,O=C(NCCc1ccc(Cl)c(Cl)c1)[C@@H]1CCCN1C(=O)c1ccc(O)c(-c2ccc(Cl)c(Cl)c2)c1 [TCMDC-140871],35.67
26,Cc1ccc(NC(=O)Nc2ccc(S(=O)(=O)c3ccc(NC(=O)Nc4ccc(C)c(Cl)c4)cc3)cc2)cc1Cl [TCMDC-124273],85.03

row,SMILES,% Inhibition [%]
1,Cc1cc(N[C@@H](Cc2ccccc2)C(=O)NCCOc2ccccc2)nc(NCCc2ccc(F)cc2)n1 [TCMDC-134789],64.78
2,CCC[C@@H](/C=N/N(C)C(=O)OC(C)(C)C)NC(=O)[C@H](CC(C)C)NC(=O)c1cc2cccc(OC)c2o1 [TCMDC-136059],-6.333
3,NC(N)=NN=Cc1cc([N+](=O)[O-])ccc1Sc1ccccc1CO [TCMDC-137883],34.86
4,COc1ccc(CC(=O)NC(CCN2CCC3(CCc4ccccc43)CC2)c2ccc(Cl)c(Cl)c2)cc1 (stereo not drawn) [TCMDC-141762],-72.25
5,COCCOc1cc(C)c(C2CCN(CCCCNC(=O)c3ccc(NC(=O)c4ccc(Cl)cc4)cc3)CC2)cc1C [TCMDC-138344],7.769
6,O=C(Nc1ccc(-c2nc3ccccc3[nH]2)cc1)c1ccc(Cl)s1 [TCMDC-123725],-15.63
7,CCC(Nc1noc(-c2c(-c3ccccc3)noc2C)n1)c1ccccc1 (centres unmarked) [TCMDC-134200],3.321
8,COc1ccccc1NC(=O)Nc1ccc(-c2ccc(-c3nc4cccc(C)c4[nH]3)s2)cc1 [TCMDC-133201],-21.27
9,Cc1cc(N(C)C)nc(Nc2ccc(NC(=O)c3ccccc3C)cc2)n1 [TCMDC-124729],-17.39
10,O=C(c1cc(C(=O)NCc2ccc(Cl)cc2)c(=O)n(Cc2ccc(Cl)cc2)c1)c1cc(F)ccc1O [TCMDC-125145],-12.34
11,O=C(NCCN1CCC(NC(=O)c2ccc(-c3ccccn3)s2)CC1)c1cccc(C(F)(F)F)c1 [TCMDC-141952],4.93
12,Cc1cc(OCCCN2CCCCC2)ccc1NC(=O)COc1ccc(Cl)cc1C(=O)c1cc(C#N)cc(C(F)(F)F)c1 [TCMDC-134827],50
13,CNC(=O)COc1cc(C)c(C2CCN(CCCCNC(=O)c3ccc(-c4ccc(C(F)(F)F)cc4)cc3)CC2)cc1C [TCMDC-138846],42.45
14,CCCCCn1c(Sc2ccc(C#N)c([N+](=O)[O-])c2)nnc1-c1ccccc1 [TCMDC-135606],38.34
15,O=C(/C=C/c1ccc(Cl)c(Cl)c1)NCCCCCN1CCC(n2c(=O)[nH]c3ccccc32)CC1 [TCMDC-139330],-42.06
16,O=c1cc(NCCCNCc2cccc(OC(F)(F)F)c2)[nH]c2ccccc12 [TCMDC-139418],80.26
17,CCNc1cc(C(=O)N[C@@H](Cc2ccccc2)[C@H](O)CNC2CCCCC2)cc(N2CCCCS2(=O)=O)c1 [TCMDC-134676],26.1
18,Cc1cccc(C)c1C1CCN(C2CCC(NC(=O)/C=C/c3ccccc3)CC2)CC1 (stereo not drawn) [TCMDC-132879],-22.62
19,O=S(=O)(NCCN1CCCC1)c1ccc(-c2cccc(CNC3Cc4ccccc4C3)c2)cc1 [TCMDC-132215],70.89
20,O=C(Nc1ccccc1)N(Cc1ccc(-c2cccc(CNC3CCCC3)c2)cc1)C1CCN(Cc2ccccc2)CC1 [TCMDC-140601],107.8
21,CCNc1cc(C(=O)N[C@@H](Cc2ccccc2)[C@H](O)CNCc2cccc(-n3ccnc3)c2)cc(N2CCCC2=O)c1 [TCMDC-141686],34.28
22,COCCn1c(C)cc(C(=O)CN2C(=O)NC(C)(c3ccc(C(C)(C)C)cc3)C2=O)c1C (centres unmarked) [TCMDC-125434],51.6
23,COCCNCc1cccc(-c2ccc3c(Nc4ccc(F)cc4Cl)ccnc3c2)c1 [TCMDC-138415],42.47
24,N#Cc1ccc(/C=C/C(=O)NCCCCCN2CCCN(C(=O)Nc3ccc(Cl)c(C(F)(F)F)c3)CC2)cc1 [TCMDC-136110],28.79
25,COc1ccc2ncc(Cl)c([C@H](O)CN3CCC(NCc4cc5c(cn4)OCCO5)CC3)c2c1 [TCMDC-135469],53.55
26,COc1c(C2CCN(CCCCNC(=O)c3cc(-c4ccc(C#N)cc4)n[nH]3)CC2)ccc2c1CCCC2 [TCMDC-134659],-32.94

row,SMILES,% Inhibition [%]
1,CN(C)S(=O)(=O)c1ccc(N2CCN(CCC3(c4cccc(F)c4)CCN(C(=O)C(C)(C)C)CC3)CC2)c2nonc12 [TCMDC-135887],8.489
2,CC(C)[C@H](NC(=O)c1ccc(O)c(-c2ccc(Cl)c(Cl)c2)c1)C(=O)NCCN(C)C [TCMDC-140863],10.43
3,Cc1cc(CN2CCN(CCOC(c3ccccc3)c3ccccc3)CC2)ccc1O [TCMDC-135695],-7.709
4,O=C(Nc1ccc2c(c1)CCNCC2)Nc1ccc2ccccc2c1 [TCMDC-133733],-8.361
5,COc1cc(NC(=O)c2cc([N+](=O)[O-])ccc2NC(=O)CNC2CCCC(C)C2C)cc(OC)c1 (centres unmarked) [TCMDC-125300],-31.14
6,CC(C)(CNC(=O)C1CCN(CCOCc2ccccc2)CC1)c1nc(-c2ccc(Cl)c(O)c2)c(-c2ccncc2)[nH]1 [TCMDC-141122],-51.1
7,C=CC[C@H](C[C@H](O)[C@H](Cc1ccccc1)NC(=O)c1ccc(-n2cccn2)cc1)C(=O)NC1CCCCC1 [TCMDC-141420],10.16
8,COc1ccc(O)c(Cc2cnc3nc(N)[nH]c(=O)c3c2C)c1 [TCMDC-137766],-34.15
9,CN(C)c1ccc(-c2csc(C(=O)NCC3CCN(Cc4cccc(C(F)(F)F)c4)C3)c2)cc1 (centres unmarked) [TCMDC-134486],49.29
10,CCOc1ccc(C2CCN(CCN3CCC(NC(=O)c4ccc(-c5ccc(C(F)(F)F)cc5)cc4)CC3)CC2)c(OCC2CC2)c1 [TCMDC-138832],-29.12
11,CCCNCc1ccc(-c2ccc(CN(CCOC)C(=O)/C=C/c3ccccc3C)cc2)nc1 [TCMDC-141546],40.67
12,COc1ccc(N2CCN(CCCCNCc3ccc(NC(=O)c4cc(Cl)cc(Cl)c4)cc3)CC2)c(OC)c1 [TCMDC-138226],99.96
13,CS(=O)(=O)c1ccc(CNCc2ccc(-c3cccc(-c4nc5ccccc5[nH]4)c3)cc2)cc1.O=C(O)C(F)(F)F [TCMDC-132557],-11.29
14,CCCCc1ccc(CCNCCCCCCNCCc2ccc(O)c(O)c2)cc1 [TCMDC-131281],122.8
15,Cc1ccc(C2(CN3CCC(NC(=O)c4[nH]ncc4Cl)CC3)CCCCC2)cc1 [TCMDC-124838],29.65
16,O=C(NCCCCN1CCN(c2cccc3c2CCCC3)CC1)c1ccc(NC(=O)c2ccc(Cl)cc2)cc1 [TCMDC-138513],-3.326
17,O=C(NC1CCC(CN2CCC(c3c[nH]c4ccccc34)CC2)CC1)[C@H]1Cc2ccccc2CN1 (some centres unmarked) [TCMDC-140311],105
18,CN(C)c1ccc(CN2CCC(CNC(=O)c3cc(-c4cccc(C(F)(F)F)c4)cs3)C2)cc1 (stereo not drawn) [TCMDC-134452],29.06
19,CN1CCN(c2nc(NCCNc3ccc([N+](=O)[O-])cc3)c3ccccc3n2)CC1 [TCMDC-124567],35.05
20,CC(=O)c1ccc(-c2ccc(C(=O)NCCCCN3CCC(c4ccc5c(c4OCC(N)=O)CCCC5)CC3)cc2)s1 [TCMDC-134174],-29.18
21,COc1cccc2c(NCCNc3ccnc4c(OC)cccc34)ccnc12 [TCMDC-137880],30.12
22,CC(ON1C(N)=NC(N)=NC1(C)C)c1ccccc1 (centres unmarked) [TCMDC-131596],28.25
23,COC(=O)c1cccc(NC(=O)NC2CCN(c3ccnc(NCc4ccc(F)cc4)n3)CC2)c1 [TCMDC-133636],29.63
24,COc1ccc2nccc([C@@H](O)CN3CCC(NCc4cc5cc(Cl)ccc5[nH]4)CC3)c2c1 [TCMDC-140697],66.18
25,COc1cccc(OC)c1CN1CCC(N(C)CCCCCCCCN2CCC(OC(=O)Nc3ccccc3-c3ccccc3)CC2)CC1 [TCMDC-134684],106.8
